Source: PubChem BioAssay (NCATS)
Records with an inconclusive call do not appear. For part of these data: Entries with a potency or affinity are not part of this list. Activity calls are given as the source filed them.

What was measured:
[1] = Ebola virus entry assay, green fluorescence channel
[2] = Ebola virus entry assay, green channel fluorescence
[3] = Ebola virus entry assay, reporter ratio channel; AC50: Channel type: primary unless noted; outcome: Channel type: primary unless noted
[4] = Ebola virus entry assay, blue channel (ratio component)
[5] = qHTS assay for measurement of the activity of small molecule inhibitors on Zika virus induced Caspase-3 activity in human iPSC derived neural progenitor cells (hNPCs) (AID 1224857; active = well fitted inhibition curve with a large enough effect; note: % of control where 0% means no effect; nearly all actives have a fitted effect of over 65% in size); conditions: hNPCs ZIKV-induced caspase-3/7, Caspase-Glo luminescence, 6 h; series mostly up to 45.7 µM
Outline: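 Quantitative HTS format: human iPSC neural progenitors, 1 h compound pretreatment, ZIKV 2 FFU/cell for 6 h at 37 C. Percent inhibition derived from luminescent caspase-3/7 signal between uninfected and infected controls.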

[6] = qHTS assay for measurement of the activity of small molecule inhibitors on Zika virus induced Caspase-3 activity in human astrocytoma cells (AID 1224859; active = well fitted inhibition curve with a large enough effect;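 note: plate controls were ZIKV-infected untreated cells for no effect and uninfected cells for full effect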); conditions: SNB-19 ZIKV-induced caspase-3/7, luminescence, 6 h; series mostly up to 45.7 µM
Outline: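 Readout is luminescence from Caspase-Glo 3/7 added after a 6 h ZIKV infection (2 FFU/cell) of compound-pretreated (1 h) SNB-19 cells; data expressed as % inhibition versus uninfected and infected wells.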

[7] = qHTS profiling of the MIPE4 collection as inhibitors of Plasmodium falciparum (DD2) proliferation (AID 743345); conditions: P. falciparum Dd2 in erythrocytes, SYBR Green DNA, 72 h; at 28.5 µM (top of the series) unless noted
Outline: (§1)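 Erythrocytes infected with P. falciparum (0.3% parasitemia, 2.5% hematocrit) incubated with compounds 72 h at 37 C, 5% CO2. Lysis with saponin/Triton buffer containing SYBR Green I, overnight at room temperature in the dark; DNA fluorescence (485/535 nm) normalised to 0.29 uM artemisinin and DMSO.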

[8] = qHTS profiling of the MIPE4 collection as inhibitors of Plasmodium falciparum (DD2) proliferation (Rep 2) (AID 743346); conditions: P. falciparum Dd2 in erythrocytes, SYBR Green DNA, 72 h; at 28.5 µM (top of the series) unless noted
Outline: as §1

[9] = qHTS profiling of the MIPE4 collection as inhibitors of Plasmodium falciparum (HB3) proliferation (AID 743347);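 note: plate controls were DMSO vehicle wells for no effect and artemisinin wells for full effect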; conditions: P. falciparum HB3 in erythrocytes, SYBR Green DNA, 72 h; at 28.5 µM (top of the series) unless noted
Outline: as §1

[10] = High-throughput drug toxicity screening in the BPDCN cell line Cal-1 (AID 1224825); conditions: Cal-1 BPDCN cell viability, qHTS; at 45.8 µM (top of the series) unless noted
Outline: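 Cal-1 cells, 500 per well in phenol-red-free RPMI with 10% FBS, exposed to compounds for 48 hours at 37C, 5% CO2. Viability read by CellTiter-Glo luminescence; percent activity normalized to DMSO (100%) and 9.2 uM bortezomib final (0%).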

[11] = Ebola virus entry assay, blue channel fluorescence
[12] = Ebola virus entry assay, green fluorescence channel; remark: listed apart in the source
[13] = Ebola virus entry assay, ratio channel readout
[14] = Ebola virus entry assay, blue channel fluorescence; remark: listed apart in the source
[15] = Ebola virus entry assay, ratio channel
[16] = Ebola virus entry assay, blue channel fluorescence; remark: listed apart in the source
[17] = Ebola virus entry reporter assay, green channel fluorescence
[18] = Ebola virus entry cell assay, ratio channel
[19] = Immunotoxin (SS1P) sensitization/mitigation study. Vehicle arm (DMEM) (AID 1159513); conditions: cell viability with vehicle (DMEM); series mostly up to 46.1 µM; note: potency is the fitted concentration of half-maximal effect
[20] = Immunotoxin (HA22) sensitization/mitigation study. Vehicle arm (PBS) (AID 1159510); conditions: cancer cells viability with PBS vehicle (HA22 study); series mostly up to 46.1 µM; note: potency is the fitted concentration of half-maximal effect
Throughout, for efficacy: 0% is about no effect.

NC(=O)CS(=O)C(c1ccccc1)c1ccccc1 (stereo not drawn)
inactive: efficacy [1] -20.1% | outcome [2] | outcome [3] | outcome [4] | outcome [5] | outcome [6]

C[C@]12CC[C@@H]3c4ccc(OC(=O)N(CCCl)CCCl)cc4CC[C@H]3[C@@H]1CC[C@@H]2O
inactive: efficacy [1] -12.5% | outcome [2] | outcome [3] | outcome [4] | outcome [5] | outcome [6]

CCCCC(CC)CN1CN(CC(CC)CCCC)CC(C)(N)C1 (stereo not drawn)
inactive: efficacy [1] -31.6% | outcome [3] | outcome [4]

COC1CC(=C(c2cccs2)c2cccs2)C[N+](C)(C)C1 (stereo not drawn)
inactive: efficacy [1] 18.8% | outcome [2] | outcome [3] | outcome [4] | outcome [5] | outcome [6]

CN1C(=O)COc2c(C(=O)NC3CN4CCC3CC4)cc(Cl)cc21 (stereo not drawn)
86.6%: growth, % of control [9]
120%: viability (% of control) [10]
78.2%: parasite growth remaining, % of DMSO control (lower = more inhibition) [7]
95.9%: parasite growth, % of control (lower = inhibition) [8]
inactive: efficacy [1] -18% | outcome [2] | outcome [3] | outcome [4] | outcome [5] | outcome [6]

COC(=O)C(Cl)C(=O)OC
inactive: efficacy [1] 18.5% | outcome [2] | outcome [3] | outcome [4] | outcome [5] | outcome [6]

CCc1oc2ccccc2c1C(=O)c1cc(I)c(O)c(I)c1
inactive: efficacy [1] -12% | outcome [2] | outcome [3] | outcome [4]

C[C@]12CC[C@H]3[C@@H](CCC4=CC(=O)CC[C@@H]43)[C@@H]1CC[C@@H]2OC(=O)CCC1CCCCC1
inactive: efficacy [1] -18.4% | outcome [2] | outcome [3] | outcome [4] | outcome [5] | outcome [6]

CCC(C)C(C)(COC(N)=O)COC(N)=O (stereo not drawn)
inactive: efficacy [1] 12.3% | outcome [2] | outcome [3] | outcome [4] | outcome [5] | outcome [6]

O=C1c2ccccc2C(=O)C1C(=O)C(c1ccccc1)c1ccccc1
inactive: efficacy [1] -17.4% | outcome [2] | outcome [3] | outcome [4] | outcome [5] | outcome [6]

CC(C)c1c(CN(C)C(C)Cc2ccccc2)n(C)n(-c2ccccc2)c1=O (stereo not drawn)
inactive: efficacy [1] -15% | outcome [2] | outcome [3] | outcome [4] | outcome [5] | outcome [6]

CCN(CC)C(=O)/C(C#N)=C/c1cc(O)c(O)c([N+](=O)[O-])c1
inactive: outcome [11] | outcome [12] | outcome [13] | outcome [14] | outcome [15] | outcome [2] | outcome [16] | outcome [3] | outcome [4] | outcome [17] | outcome [18]

CN1CCC(O)(c2ccc(F)cc2)C(C(=O)c2ccc(F)cc2)C1 (stereo not drawn)
inactive: efficacy [1] 22.6% | outcome [2] | outcome [3] | outcome [4] | outcome [5] | outcome [6]

Oc1ccc(Cl)cc1
inactive: efficacy [1] -35.6% | outcome [2] | outcome [3] | outcome [4] | outcome [5] | outcome [6]

O=C(O)/C=C\C(=O)O
inactive: efficacy [1] 12.7% | outcome [2] | outcome [3] | outcome [4] | outcome [5]

CC(=O)C1CCOC1=O (stereo not drawn)
inactive: efficacy [1] 6.81% | outcome [2] | outcome [3] | outcome [4] | outcome [5] | outcome [6]

O=C(N/N=C/c1ccc([N+](=O)[O-])o1)c1cc([N+](=O)[O-])cc([N+](=O)[O-])c1O
inactive: efficacy [1] -16.9% | outcome [2] | outcome [3] | outcome [4] | outcome [5] | outcome [6]

Cc1ccc(Nc2nccc(N(C)c3ccc4c(C)n(C)nc4c3)n2)cc1S(N)(=O)=O
active: Potency [19] 20.9 µM
inactive: efficacy [1] 37.4% | outcome [2]

CC(=O)OCC1=C(C(=O)O)N2C(=O)[C@@H](N)[C@H]2SC1
inactive: efficacy [1] 11.9% | outcome [2] | outcome [3] | outcome [4] | outcome [5] | outcome [6]

C=C(C)[C@H]1CN[C@H](C(=O)O)[C@H]1CC(=O)O
inactive: efficacy [1] -11.7% | outcome [2] | outcome [3] | outcome [4] | outcome [5] | outcome [6]

[N-]=[N+]=CC(=O)OC[C@H](N)C(=O)O
inactive: efficacy [1] 10.3% | outcome [2] | outcome [3] | outcome [4] | outcome [5] | outcome [6]

CCCCCCC(=O)CCCCCC/C=C/C[C@@H](O)[C@H](O)[C@@](N)(CO)C(=O)O
inactive: efficacy [1] -11.6% | outcome [2] | outcome [3] | outcome [4] | outcome [5] | outcome [6]

CCCc1nn(C)c2c(=O)[nH]c(-c3cc(S(=O)(=O)N4CCN(C)CC4)ccc3OCC)nc12
inactive: efficacy [1] 14.7% | outcome [2] | outcome [3] | outcome [4] | Potency [20] | Potency [19]

CN1C(=O)CCS(=O)(=O)C1c1ccc(Cl)cc1 (stereo not drawn)
112%: viability (% of control) [10]
inactive: efficacy [1] 19.9% | outcome [2] | outcome [3] | outcome [4] | outcome [5] | outcome [6]
126%: parasite growth, % of control (lower = inhibition) [8]
91.5%: parasite growth remaining, % of DMSO control (lower = more inhibition) [7]
109%: growth, % of control [9]

COc1cc2c(Nc3ccc(Br)cc3F)ncnc2cc1OCC1CCN(C)CC1
inactive: efficacy [1] 16.7% | outcome [2] | outcome [3] | outcome [4]
active: Potency [20] 20.9 µM

O=C(O)c1ccc(=O)[nH]c1
inactive: efficacy [1] -14.8% | outcome [2] | outcome [3] | outcome [4] | outcome [5] | outcome [6]

CC(=O)CC(c1ccccc1)c1c(O)c2ccccc2oc1=O (stereo not drawn)
69.5%: parasite growth, % of control (lower = inhibition) [8]
84.4%: growth, % of control [9]
inactive: efficacy [1] -35.3% | outcome [2] | outcome [3] | outcome [4]
93.4%: parasite growth remaining, % of DMSO control (lower = more inhibition) [7]

COc1cc(C(=O)NS(=O)(=O)c2ccccc2C)ccc1Cc1cn(C)c2ccc(NC(=O)OC3CCCC3)cc12
inactive: outcome [11] | outcome [12] | outcome [13] | outcome [14] | outcome [15] | outcome [2] | outcome [16] | outcome [3] | outcome [4] | outcome [17] | outcome [18]

C[C@H](N)C(=O)c1ccccc1
inactive: efficacy [1] 31.4% | outcome [2] | outcome [3] | outcome [4] | outcome [5] | outcome [6]

CC(C)(N)Cc1ccccc1Cl
inactive: efficacy [1] 18% | outcome [2] | outcome [3] | outcome [4] | outcome [5] | outcome [6]

NC(=O)c1cnccn1
inactive: outcome [11] | outcome [12] | outcome [13] | outcome [14] | outcome [2] | outcome [16] | outcome [3] | outcome [4] | outcome [18]
